Measurements reported in article PMC7862700, “An all-to-all approach to the identification of sequence-specific readers for epigenetic DNA modifications on cytosine”.

Assays:
Experiment in all cases: DAPPL (digital affinity profiling via proximity ligation, sequencing); 10 mM Tris-HCl pH 7.5, 50 mM NaCl, 1 mM DTT, 4% glycerol, room temperature, 30 min; GST-TFs on glutathione beads, 16-mer random dsDNA library, 0.1% formaldehyde crosslink after washing; high values mean tight binding
FEV = target: T1, FEV (Homo sapiens, UniProt Q99581 1-238); conditions: protein: recombinant; tags: N-terminal GST; dsDNA, one strand shown
T1 sequence: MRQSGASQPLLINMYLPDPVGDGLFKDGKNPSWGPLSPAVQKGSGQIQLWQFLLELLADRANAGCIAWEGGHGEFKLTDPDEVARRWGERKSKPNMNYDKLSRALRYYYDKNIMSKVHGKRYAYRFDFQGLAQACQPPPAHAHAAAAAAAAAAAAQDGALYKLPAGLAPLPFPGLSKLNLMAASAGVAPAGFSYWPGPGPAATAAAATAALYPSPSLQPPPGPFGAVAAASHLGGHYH
Procedure, shortened: (§1)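 Pools of DNA-barcoded human transcription factors, expressed in yeast as GST fusions on glutathione beads and combined with a tag-only sample, were incubated with 200 nmole of a 16-mer random double-stranded DNA library. Incubation took 30 min at room temperature in Tris/NaCl/DTT/glycerol buffer and was followed by washing, 0.1% formaldehyde crosslinking, proximity ligation (BsaI/T4 ligase, 1 h, 37 °C), PCR amplification and sequencing on an Illumina NextSeq500. Binding signal is the ratio of a hexamer's read frequency for a factor to its frequency for the tag-only sample.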

ETV5 = ETV5 (Homo sapiens, UniProt P41161 1-510); conditions: protein: recombinant; tags: N-terminal GST; dsDNA, one strand shown
Procedure, shortened: as §1

HSF1 = HSF1 (Homo sapiens, UniProt Q00613 1-529); conditions: protein: recombinant; tags: N-terminal GST; chain copies: 3; dsDNA, one strand shown
Procedure, shortened: as §1

SPIC = target: T2, SPIC (Homo sapiens, UniProt Q8N5J4 1-248); conditions: protein: recombinant; tags: N-terminal GST; dsDNA, one strand shown
T2 sequence: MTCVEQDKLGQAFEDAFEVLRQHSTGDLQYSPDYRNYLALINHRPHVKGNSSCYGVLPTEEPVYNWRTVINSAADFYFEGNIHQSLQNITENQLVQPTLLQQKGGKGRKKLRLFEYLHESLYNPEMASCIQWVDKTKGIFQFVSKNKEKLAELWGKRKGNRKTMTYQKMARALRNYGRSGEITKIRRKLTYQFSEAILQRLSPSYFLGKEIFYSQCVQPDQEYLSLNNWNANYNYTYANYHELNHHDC
Procedure, shortened: as §1

ELF4 = ELF4 (Homo sapiens, UniProt Q99607 1-663); conditions: protein: recombinant; tags: N-terminal GST; dsDNA, one strand shown
Procedure, shortened: as §1

ELK4 = target: T3, ELK4 (Homo sapiens, UniProt P28324-2 1-405); conditions: protein: recombinant; tags: N-terminal GST; dsDNA, one strand shown
T3 sequence: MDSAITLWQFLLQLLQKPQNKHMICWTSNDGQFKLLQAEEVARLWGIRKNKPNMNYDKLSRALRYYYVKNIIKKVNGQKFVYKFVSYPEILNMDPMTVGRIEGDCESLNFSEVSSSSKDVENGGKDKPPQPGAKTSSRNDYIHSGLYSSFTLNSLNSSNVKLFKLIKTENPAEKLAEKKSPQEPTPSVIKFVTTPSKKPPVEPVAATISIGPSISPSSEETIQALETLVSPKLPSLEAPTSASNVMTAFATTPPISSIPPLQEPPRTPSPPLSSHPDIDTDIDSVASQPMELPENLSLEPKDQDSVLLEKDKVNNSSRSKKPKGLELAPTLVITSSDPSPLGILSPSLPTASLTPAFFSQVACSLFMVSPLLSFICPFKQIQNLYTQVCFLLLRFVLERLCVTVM
Procedure, shortened: as §1

ETV2 = target: T4, ETV2 (Homo sapiens, UniProt O00321 1-342); conditions: protein: recombinant; tags: N-terminal GST; dsDNA, one strand shown
T4 sequence: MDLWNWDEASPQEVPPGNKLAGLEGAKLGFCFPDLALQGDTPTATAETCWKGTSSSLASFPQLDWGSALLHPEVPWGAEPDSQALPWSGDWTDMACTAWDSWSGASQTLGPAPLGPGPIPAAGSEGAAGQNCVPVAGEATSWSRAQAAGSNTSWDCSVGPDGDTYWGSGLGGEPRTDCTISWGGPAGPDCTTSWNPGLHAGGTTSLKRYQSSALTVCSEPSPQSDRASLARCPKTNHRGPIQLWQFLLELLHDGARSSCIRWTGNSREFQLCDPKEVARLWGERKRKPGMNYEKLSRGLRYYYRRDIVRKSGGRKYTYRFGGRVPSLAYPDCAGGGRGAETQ
Procedure, shortened: as §1

ELF3 = target: T5, ELF3 (Homo sapiens, UniProt P78545 1-371); conditions: protein: recombinant; tags: N-terminal GST; dsDNA, one strand shown
T5 sequence: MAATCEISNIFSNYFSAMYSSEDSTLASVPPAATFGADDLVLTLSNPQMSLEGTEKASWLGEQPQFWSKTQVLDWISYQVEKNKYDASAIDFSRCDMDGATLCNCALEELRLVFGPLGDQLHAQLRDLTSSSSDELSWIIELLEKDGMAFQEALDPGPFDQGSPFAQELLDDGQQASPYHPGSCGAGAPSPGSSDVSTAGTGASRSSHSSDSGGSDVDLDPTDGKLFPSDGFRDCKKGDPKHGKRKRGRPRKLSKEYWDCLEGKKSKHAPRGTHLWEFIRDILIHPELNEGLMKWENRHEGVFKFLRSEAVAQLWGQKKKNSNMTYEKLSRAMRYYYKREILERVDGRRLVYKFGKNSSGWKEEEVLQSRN
Procedure, shortened: as §1

CRX = CRX (Homo sapiens, UniProt O43186 1-299); conditions: protein: recombinant; tags: N-terminal GST; dsDNA, one strand shown
Procedure, shortened: as §1

ETV1 = ETV1 (Homo sapiens, UniProt P50549 1-477); conditions: protein: recombinant; tags: N-terminal GST; dsDNA, one strand shown
Procedure, shortened: as §1

Sequence of ETV1 (P50549 whole entry): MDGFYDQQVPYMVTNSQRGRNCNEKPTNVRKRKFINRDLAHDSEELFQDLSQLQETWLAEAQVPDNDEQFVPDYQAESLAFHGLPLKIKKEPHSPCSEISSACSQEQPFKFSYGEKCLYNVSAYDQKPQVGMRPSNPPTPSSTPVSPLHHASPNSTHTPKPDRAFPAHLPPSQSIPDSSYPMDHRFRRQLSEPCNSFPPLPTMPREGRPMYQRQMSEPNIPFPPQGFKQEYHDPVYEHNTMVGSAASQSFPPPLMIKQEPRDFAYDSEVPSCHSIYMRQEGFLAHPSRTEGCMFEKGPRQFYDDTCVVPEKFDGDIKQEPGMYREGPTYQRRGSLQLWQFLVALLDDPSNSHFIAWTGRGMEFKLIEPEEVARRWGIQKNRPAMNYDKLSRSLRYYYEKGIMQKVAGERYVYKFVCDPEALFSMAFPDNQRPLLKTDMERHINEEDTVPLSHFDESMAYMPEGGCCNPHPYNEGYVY
Sequence of ELF4 (Q99607 whole entry): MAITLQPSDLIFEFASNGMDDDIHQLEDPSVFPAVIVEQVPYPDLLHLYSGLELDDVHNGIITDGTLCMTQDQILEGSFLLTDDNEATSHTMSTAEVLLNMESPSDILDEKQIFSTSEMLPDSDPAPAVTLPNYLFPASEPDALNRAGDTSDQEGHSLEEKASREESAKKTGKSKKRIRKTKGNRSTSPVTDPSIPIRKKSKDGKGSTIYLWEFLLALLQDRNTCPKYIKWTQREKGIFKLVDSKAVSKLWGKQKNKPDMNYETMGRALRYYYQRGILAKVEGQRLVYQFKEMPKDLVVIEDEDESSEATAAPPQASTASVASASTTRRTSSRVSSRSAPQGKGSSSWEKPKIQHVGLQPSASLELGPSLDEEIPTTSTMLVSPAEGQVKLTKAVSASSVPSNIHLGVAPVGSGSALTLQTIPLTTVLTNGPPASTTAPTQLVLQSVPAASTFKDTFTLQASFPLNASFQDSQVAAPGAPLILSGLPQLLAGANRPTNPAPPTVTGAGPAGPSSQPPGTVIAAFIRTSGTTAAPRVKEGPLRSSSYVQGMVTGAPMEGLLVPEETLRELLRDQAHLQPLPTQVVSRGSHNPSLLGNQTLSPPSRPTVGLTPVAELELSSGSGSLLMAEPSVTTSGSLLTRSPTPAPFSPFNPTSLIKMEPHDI
Sequence of HSF1 (Q00613 whole entry): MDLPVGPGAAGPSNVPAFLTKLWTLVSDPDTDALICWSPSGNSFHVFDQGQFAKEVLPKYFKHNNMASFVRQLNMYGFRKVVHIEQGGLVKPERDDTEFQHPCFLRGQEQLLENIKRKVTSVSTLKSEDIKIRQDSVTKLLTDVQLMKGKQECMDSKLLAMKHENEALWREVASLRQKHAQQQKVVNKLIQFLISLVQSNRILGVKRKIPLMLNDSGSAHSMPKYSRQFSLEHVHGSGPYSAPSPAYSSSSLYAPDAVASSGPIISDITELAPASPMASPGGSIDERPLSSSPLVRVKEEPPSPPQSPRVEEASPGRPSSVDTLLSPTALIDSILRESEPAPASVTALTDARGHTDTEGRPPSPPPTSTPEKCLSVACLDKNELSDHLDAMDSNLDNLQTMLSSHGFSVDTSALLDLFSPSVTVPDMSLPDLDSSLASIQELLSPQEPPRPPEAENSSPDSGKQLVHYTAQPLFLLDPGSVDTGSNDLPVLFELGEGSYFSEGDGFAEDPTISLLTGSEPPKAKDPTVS
Sequence of ETV5 (P41161 whole entry): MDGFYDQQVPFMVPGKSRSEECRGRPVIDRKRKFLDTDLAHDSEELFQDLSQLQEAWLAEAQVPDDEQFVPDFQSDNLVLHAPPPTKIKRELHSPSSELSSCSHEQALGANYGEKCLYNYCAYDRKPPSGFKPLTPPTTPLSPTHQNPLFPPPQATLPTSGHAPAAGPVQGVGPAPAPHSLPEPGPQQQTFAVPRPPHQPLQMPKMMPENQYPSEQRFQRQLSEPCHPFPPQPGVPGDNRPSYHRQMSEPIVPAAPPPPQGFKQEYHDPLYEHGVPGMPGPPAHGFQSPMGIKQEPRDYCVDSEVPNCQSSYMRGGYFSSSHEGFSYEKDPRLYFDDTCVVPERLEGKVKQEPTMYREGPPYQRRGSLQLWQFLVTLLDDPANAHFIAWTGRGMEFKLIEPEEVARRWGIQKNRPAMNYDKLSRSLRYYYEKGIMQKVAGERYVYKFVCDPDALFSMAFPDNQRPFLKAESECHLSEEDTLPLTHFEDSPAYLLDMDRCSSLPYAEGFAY
Sequence of CRX (O43186 whole entry): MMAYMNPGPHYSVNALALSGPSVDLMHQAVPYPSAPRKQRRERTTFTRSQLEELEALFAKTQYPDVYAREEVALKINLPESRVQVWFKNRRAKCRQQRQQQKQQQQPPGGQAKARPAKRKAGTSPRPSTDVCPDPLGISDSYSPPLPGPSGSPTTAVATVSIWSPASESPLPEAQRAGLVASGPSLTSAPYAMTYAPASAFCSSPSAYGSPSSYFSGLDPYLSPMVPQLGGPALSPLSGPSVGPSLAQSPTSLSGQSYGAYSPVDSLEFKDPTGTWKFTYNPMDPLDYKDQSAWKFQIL

AAATCC
binding signal (FEV): 2.56 fold enrichment (6-mer frequency, TF over GST control) | binding signal (ETV5): 1.64 fold enrichment (6-mer frequency, TF over GST control) | binding signal (HSF1): 1.9 fold enrichment (6-mer frequency, TF over GST control) | binding signal (SPIC): 1.5 fold enrichment (6-mer frequency, TF over GST control) | binding signal (ELF4): 1.51 fold enrichment (6-mer frequency, TF over GST control) | binding signal (ELK4): 1.47 fold enrichment (6-mer frequency, TF over GST control) | binding signal (ETV2): 1.45 fold enrichment (6-mer frequency, TF over GST control) | binding signal (ELF3): 1.34 fold enrichment (6-mer frequency, TF over GST control) | binding signal (CRX): 2.53 fold enrichment (6-mer frequency, TF over GST control) | binding signal (ETV1): 1.58 fold enrichment (6-mer frequency, TF over GST control)

CTTTGT
binding signal (FEV): 1.28 fold enrichment (6-mer frequency, TF over GST control) | binding signal (ETV5): 1.3 fold enrichment (6-mer frequency, TF over GST control) | binding signal (HSF1): 1.22 fold enrichment (6-mer frequency, TF over GST control) | binding signal (SPIC): 1.21 fold enrichment (6-mer frequency, TF over GST control) | binding signal (ELF4): 1.29 fold enrichment (6-mer frequency, TF over GST control) | binding signal (ELK4): 1.43 fold enrichment (6-mer frequency, TF over GST control) | binding signal (ETV2): 1.03 fold enrichment (6-mer frequency, TF over GST control) | binding signal (ELF3): 1.23 fold enrichment (6-mer frequency, TF over GST control) | binding signal (CRX): 1.38 fold enrichment (6-mer frequency, TF over GST control) | binding signal (ETV1): 1.25 fold enrichment (6-mer frequency, TF over GST control)

ATGATG
binding signal (FEV): 1.27 fold enrichment (6-mer frequency, TF over GST control) | binding signal (ETV5): 1.33 fold enrichment (6-mer frequency, TF over GST control) | binding signal (HSF1): 1.24 fold enrichment (6-mer frequency, TF over GST control) | binding signal (SPIC): 1.35 fold enrichment (6-mer frequency, TF over GST control) | binding signal (ELF4): 1.37 fold enrichment (6-mer frequency, TF over GST control) | binding signal (ELK4): 1.38 fold enrichment (6-mer frequency, TF over GST control) | binding signal (ETV2): 1.47 fold enrichment (6-mer frequency, TF over GST control) | binding signal (ELF3): 1.38 fold enrichment (6-mer frequency, TF over GST control) | binding signal (CRX): 1.21 fold enrichment (6-mer frequency, TF over GST control) | binding signal (ETV1): 1.24 fold enrichment (6-mer frequency, TF over GST control)

ACATTT
binding signal (FEV): 1.46 fold enrichment (6-mer frequency, TF over GST control) | binding signal (ETV5): 1.44 fold enrichment (6-mer frequency, TF over GST control) | binding signal (HSF1): 1.3 fold enrichment (6-mer frequency, TF over GST control) | binding signal (SPIC): 1.25 fold enrichment (6-mer frequency, TF over GST control) | binding signal (ELF4): 1.41 fold enrichment (6-mer frequency, TF over GST control) | binding signal (ELK4): 1.36 fold enrichment (6-mer frequency, TF over GST control) | binding signal (ETV2): 1.68 fold enrichment (6-mer frequency, TF over GST control) | binding signal (ELF3): 1.6 fold enrichment (6-mer frequency, TF over GST control) | binding signal (CRX): 1.16 fold enrichment (6-mer frequency, TF over GST control) | binding signal (ETV1): 1.43 fold enrichment (6-mer frequency, TF over GST control)

TACTGT
binding signal (FEV): 1.11 fold enrichment (6-mer frequency, TF over GST control) | binding signal (ETV5): 1.15 fold enrichment (6-mer frequency, TF over GST control) | binding signal (HSF1): 1.05 fold enrichment (6-mer frequency, TF over GST control) | binding signal (SPIC): 1.1 fold enrichment (6-mer frequency, TF over GST control) | binding signal (ELF4): 1.12 fold enrichment (6-mer frequency, TF over GST control) | binding signal (ELK4): 1.25 fold enrichment (6-mer frequency, TF over GST control) | binding signal (ETV2): 1.34 fold enrichment (6-mer frequency, TF over GST control) | binding signal (ELF3): 1.03 fold enrichment (6-mer frequency, TF over GST control) | binding signal (CRX): 1.11 fold enrichment (6-mer frequency, TF over GST control) | binding signal (ETV1): 1.17 fold enrichment (6-mer frequency, TF over GST control)

CCCGTA
binding signal (FEV): 1.16 fold enrichment (6-mer frequency, TF over GST control) | binding signal (ETV5): 1.25 fold enrichment (6-mer frequency, TF over GST control) | binding signal (HSF1): 1.22 fold enrichment (6-mer frequency, TF over GST control) | binding signal (SPIC): 1.31 fold enrichment (6-mer frequency, TF over GST control) | binding signal (ELF4): 1.16 fold enrichment (6-mer frequency, TF over GST control) | binding signal (ELK4): 1.21 fold enrichment (6-mer frequency, TF over GST control) | binding signal (ETV2): 1.3 fold enrichment (6-mer frequency, TF over GST control) | binding signal (ELF3): 1.14 fold enrichment (6-mer frequency, TF over GST control) | binding signal (CRX): 1.17 fold enrichment (6-mer frequency, TF over GST control) | binding signal (ETV1): 1.16 fold enrichment (6-mer frequency, TF over GST control)

TCGCCT
binding signal (FEV): 1.28 fold enrichment (6-mer frequency, TF over GST control) | binding signal (ETV5): 1.3 fold enrichment (6-mer frequency, TF over GST control) | binding signal (HSF1): 1.3 fold enrichment (6-mer frequency, TF over GST control) | binding signal (SPIC): 1.22 fold enrichment (6-mer frequency, TF over GST control) | binding signal (ELF4): 1.27 fold enrichment (6-mer frequency, TF over GST control) | binding signal (ELK4): 1.5 fold enrichment (6-mer frequency, TF over GST control) | binding signal (ETV2): 1.3 fold enrichment (6-mer frequency, TF over GST control) | binding signal (ELF3): 1.31 fold enrichment (6-mer frequency, TF over GST control) | binding signal (CRX): 1.32 fold enrichment (6-mer frequency, TF over GST control) | binding signal (ETV1): 1.41 fold enrichment (6-mer frequency, TF over GST control)

CAAAAT
binding signal (FEV): 1.17 fold enrichment (6-mer frequency, TF over GST control) | binding signal (ETV5): 1.22 fold enrichment (6-mer frequency, TF over GST control) | binding signal (HSF1): 1.2 fold enrichment (6-mer frequency, TF over GST control) | binding signal (SPIC): 1.16 fold enrichment (6-mer frequency, TF over GST control) | binding signal (ELF4): 1.25 fold enrichment (6-mer frequency, TF over GST control) | binding signal (ELK4): 1.23 fold enrichment (6-mer frequency, TF over GST control) | binding signal (ETV2): 1.28 fold enrichment (6-mer frequency, TF over GST control) | binding signal (ELF3): 1.2 fold enrichment (6-mer frequency, TF over GST control) | binding signal (CRX): 1.22 fold enrichment (6-mer frequency, TF over GST control) | binding signal (ETV1): 1.25 fold enrichment (6-mer frequency, TF over GST control)
